About 18,000 (5.8%) of roughly 310,000 compounds were called active. Inconclusive results (about 22%) are left out. Calls come from the whole dose curve; as a rule, active = well fitted inhibition curve with a large enough effect; inconclusive = small, poorly fitted or top-dose-only effect, or another doubt; inactive = no such curve, though single readings can be large or run the other way. What follows is part of a selection rich in actives, with near analogues and random picks from the rest.
test: Primary qHTS for delayed death inhibitors of the malarial parasite plastid, 48 hour incubation; conditions: P. falciparum luciferase growth in erythrocytes; series mostly up to 28.7 µM; activity change, negative = inhibition: at the top concentration
Method in brief: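 First compound was added to culture medium, then infected red cells at 0.1% parasitemia and 2% hematocrit (final). After incubation at 37 C under 5% CO2, luciferase detection reagent was dispensed and light output recorded.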
% is set by controls: 0 for no effect and ±100 for the full control effect; potency is the fitted concentration of half-maximal effect.

| Compound | activity change, negative = inhibition | Potency |
| --- | --- | --- |
| Cc1ccc(COC(=O)CN2C(=O)NC3(CCCC3)C2=O)cc1 | -11.2% (inactive) |  |
| Cn1ccc(=Nc2ccc(NC(=O)c3ccc(N=c4ccn(C)c5ccc([N+](=O)[O-])cc45)cc3)cc2)cc1 |  | 0.233 µM (active) |
| C/C(=N\NC(=O)c1nc(C)cc(C)n1)c1ccccc1 | 174% (inactive) |  |
| Cc1cc(C)cc(N(CCC#N)C(=O)CN2C(=O)NC3(CCCC3)C2=O)c1 | 17% (inactive) |  |
| CCCN(CC(=O)Nc1ccccc1C)C(=O)c1cc(=O)[nH]c2ccccc12 | 17.1% (inactive) |  |
| Cc1ccccc1C(=O)Nc1ccccc1NC(=O)c1ccccc1C | 1.11% [at 0.00184 µM] (inactive) |  |
| CC1CC(C)CN(C(=O)CCNC(=O)Cn2cnc3ccccc3c2=O)C1 (centres undefined) | 10.9% (inactive) |  |
| Cc1ccc(SCC(=O)NNC(=O)c2ccc(S(C)(=O)=O)cc2)cc1 | 34.9% (inactive) |  |
| Cc1cc(C)c2[nH]c(=O)c(C(c3nnnn3Cc3ccc4c(c3)OCO4)N3CCCC3)cc2c1 (centres undefined) |  | 13.1 µM (active) |
| Cc1cc2cc(CNC(=O)c3ccc(S(=O)(=O)N4CCOCC4)cc3)ccc2[nH]1 |  | 13.1 µM (active) |
| CCN1CCN(c2nc(Nc3cccc(F)c3)nc(N)c2[N+](=O)[O-])CC1 |  | 13.1 µM (active) |
| CC(=O)NC(CC(=O)Nc1cccc(S(=O)(=O)N2CCCC2)c1)c1ccccc1 (centres undefined) | -5.84% (inactive) |  |
| NC(=O)NC(CC(=O)NNC(=O)c1ccccn1)c1ccc(Cl)cc1 (centres undefined) | -6.59% (inactive) |  |
| CCOC(=O)Cc1csc(SCC(=O)Nc2ccc(C)cc2F)n1 | 1.53% (inactive) |  |
| COc1ccc(-n2nc(C(=O)NCC(=O)N3CCN(c4ccccc4OC)CC3)c3ccccc3c2=O)c(OC)c1 |  | 1.04 µM (active) |
| Cn1c(=O)[nH]c(=O)c2c1nc(N1CCCCCC1)n2CC(=O)c1ccccc1 | 8.78% (inactive) |  |
| CC(OC(=O)CCC(=O)c1ccccc1)C(=O)Nc1ccc(F)cc1 (centres undefined) | -0.871% (inactive) |  |
| CCOC(=O)c1[nH]c2c(c1-c1ccccc1)C(=O)CC(c1ccc(Cl)cc1)C2 (centres undefined) | 22.1% (inactive) |  |
| O=C(CSCc1ccccc1)Nc1ccccc1 | 56.7% (inactive) |  |
| Cc1ccsc1C(=O)NCCc1ccco1 | 314% (inactive) |  |
| CC(C)CCN1CCN=C1N(C)C | 37% (inactive) |  |
| COC(=O)c1ccc(NC(=O)c2cc3c(CO)cnc(C)c3oc2=Nc2cccc(C(N)=O)c2)cc1 | 10.2% (inactive) |  |

| Compound | activity change, negative = inhibition | Potency |
| --- | --- | --- |
| CC(=O)c1cc(CN2CCC(n3nccc3NC(=O)c3ccccc3Cl)CC2)cs1 | -13.4% (inactive) |  |
| CCn1c(SCC(=O)Nc2ccc3c(c2)OCCO3)nc2c(c1=O)SC(C)C2 (centres undefined) | -28.5% (inactive) |  |
| CCCCNC(=O)N1CCCC(N(C)CCc2ccc(OC)c(OC)c2)C1 (centres undefined) | -0.406% (inactive) |  |
| COc1ccc2c(c1)c1nc3n(c(=O)c1n2CC(=O)Nc1ccccc1)CCS3 | 29.3% (inactive) |  |
| Cc1ccc(C)c(N(CC(=O)NCc2ccco2)C(=O)CCC(=O)Nc2ccccn2)c1 |  | 14.7 µM (active) |
| NS(=O)(=O)c1ccc(CCNC(=O)CNC(=O)Cc2ccccc2)cc1 | 23.1% (inactive) |  |
| O=C(N/C(=C\c1ccc(O)cc1)C(=O)N1CCCCC1)c1ccccc1 | 31.2% (inactive) |  |
| Cc1ccc(N(CC(=O)Nc2cccc(N(C)S(C)(=O)=O)c2)S(C)(=O)=O)cc1 | 8.82% (inactive) |  |
| O=c1oc2ccc(C#CC3(O)CCCCC3)cc2cc1-n1cc(-c2ccsc2)nn1 | 0% (inactive) |  |
| Cc1cccc(C)c1OCCN1CCOCC1 | 12.2% (inactive) |  |
| CC(=O)c1ccccc1NC(=O)C1CC(=O)N(c2ccc3c(c2)OCCO3)C1 (centres undefined) | -4.46% (inactive) |  |
| CCOC(=O)N1CCN(S(=O)(=O)c2ccc(Br)cc2)CC1 | 37.3% (inactive) |  |
| CCc1ccccc1NC(=O)c1ccc2snnc2c1 | 14.8% (inactive) |  |
| CCN(CC)CCC(c1ccc2c(c1)OCO2)c1c(OC)cc(OC)c2c(-c3ccccc3)cc(=O)oc12 (centres undefined) |  | 9.28 µM (active) |
| CC(NC(=O)COc1cccnc1[N+](=O)[O-])c1ccc(Cl)cc1Cl (centres undefined) | -9.92% (inactive) |  |
| O=c1[nH]c(CSc2ccccc2)nc2c1oc1ccccc12 |  | 10.4 µM (active) |
| CC(=O)Nc1ccc(NC(=O)CSc2nnnn2-c2ccccc2F)cc1 | 7.75% (inactive) |  |
| Cc1nonc1NC(=O)c1oc2ccccc2c1C |  | 9.28 µM (active) |
| Cc1ccc(C)c(N2CCN(C(=O)CCc3nc4ccccc4[nH]3)CC2)c1 | -14.4% (inactive) |  |
| O=S(=O)(NC1CCCCC1N1CCCCC1)c1ccc(Cl)cc1 (centres undefined) | 16.4% (inactive) |  |
| CC(C)=N/N=C1/NC(=O)C(Cc2ccccc2)S1 (centres undefined) | -27.8% (inactive) |  |
| CCN(Cc1ccccc1)C(=O)Cc1ccc(OC)c(S(=O)(=O)N2CCOCC2)c1 | -15.6% (inactive) |  |

| Compound | activity change, negative = inhibition | Potency |
| --- | --- | --- |
| Cc1ccc(C)c(NC(=O)COC(=O)Cn2c(C)csc2=O)c1 | 1.84% (inactive) |  |
| C=CCn1c(CCc2ccc(OC(C)C)cc2)n[nH]c1=S | 5.51% (inactive) |  |
| NC(=O)COc1ccc2c3c(c(=O)oc2c1)CCCCC3 | 25.1% (inactive) |  |
| O=C(/C=C(O)/C=C/c1ccc(O)cc1)/C=C/c1ccc(O)cc1 | -5.54% (inactive) |  |
| O=C(Nc1ccccc1C(=O)N1CCCCC1)c1ccco1 | 19.7% (inactive) |  |
| O=C(COc1ccc(Cl)cc1)Nc1ccc2c(c1)OCO2 | 20.7% (inactive) |  |
| CC(=O)Nc1ccc(S(=O)(=O)N2CCC(C(=O)N[C@@H](Cc3ccccc3)C(=O)O)CC2)cc1 | 15.3% (inactive) |  |
| CC1C(=O)N2CCCc3cc(S(=O)(=O)NCc4ccc(F)cc4)cc1c32 (centres undefined) | -1.55% (inactive) |  |
| O=C(NCCc1ccco1)C(=O)NCCC1CCCCN1S(=O)(=O)c1ccccc1 (centres undefined) | -21.1% (inactive) |  |
| COc1ccc(C)cc1S(=O)(=O)N(CC(=O)Nc1cccc([N+](=O)[O-])c1)c1ccc(C)cc1 |  | 9.28 µM (active) |
| Cc1ccc(CNCc2ccc3c(c2)OCO3)c(C)c1 | 3.76% (inactive) |  |
| Cc1cccc(NC(=O)c2sc3nc4c(c(-c5ccco5)c3c2N)CCC4)c1 |  | 2.08 µM (active) |
| CN(C(=O)COC(=O)Cn1cnc2c1c(=O)n(C)c(=O)n2C)C1(C#N)CCCCC1 | 22.8% (inactive) |  |
| COc1ccccc1C(=O)NC(=O)COC(=O)C1CC1 | -1.65% (inactive) |  |
| CN1CCc2c(sc3c2c(NCc2ccco2)nc2nnnn23)C1 | -0.28% (inactive) |  |
| Clc1cccc(Cl)c1OCCOCCNCc1ccccc1 | 17.4% (inactive) |  |
| Cc1ccc(C(=O)NNC(=O)C(C)Oc2ccc3ccccc3c2)o1 (centres undefined) | 22.6% (inactive) |  |
| COc1ccc(/C=C/C(=O)Nc2ccc3c(c2)OCCO3)cc1OC | 28.1% (inactive) |  |
| CN(C)c1ccc(/C=N/N(Cc2ccccc2)c2ccccc2)cc1 | -3.46% (inactive) |  |
| O=c1cc(Cl)c2ccccc2n1-c1ccccc1 | -0.654% [at 0.00184 µM] (inactive) |  |

Reference: PubChem BioAssay AID504832 (National Center for Advancing Translational Sciences (NCATS), 2011)
